Assay results reported in PubChem BioAssay AID504725 (Broad Institute, 2011).
Measured potencies and affinities stand elsewhere. Activity calls are given as the source filed them. How the calls were made is not given here.

What follows are molecules tested against KSHV LANA C-terminal domain (residues 932-1162) binding to LBS DNA (UniProt O40947) (assay: inhibitors of C-LANA binding to LBS DNA, dose response, biochemical, fluorescence polarization, cherry-picked samples (AID 504725)). Details: MBP-C-LANA / FAM-LBS DNA fluorescence polarization, percent change from plate compound-well median; series mostly up to 35 µM.

outcome, inactive:
CN1CCN(CCCNC(=O)c2cc3c(-c4ccc(Cl)cc4)nn(C)c3s2)CC1
O=C(CCn1c(=S)oc2ccccc21)N1CCN(c2ccc(F)cc2)CC1
CCc1noc(C)c1C(=O)N1CCCC(N2CCN(c3ccc(F)cc3)CC2)C1 (stereo unspecified)
CC(C)=C[C@@H]1C[C@H](C)[C@H]2CC[C@H](C)c3c(O[C@@H]4O[C@@H](C)[C@@H](O)[C@@H](O)[C@@H]4O)c(O)c(C)c1c32
CCN(CCCNC(=O)Cn1cc2c(n1)CCCC2)c1cccc(C)c1
Cc1ccc(NC(=O)c2ccc(Cl)c(S(=O)(=O)N3CCc4ccccc43)c2)nc1
CC(C)C(=O)N1CCN(c2ccccc2NC(=S)NC(=O)c2ccco2)CC1
NC1=NC[C@@H](Cc2ccc(O)cc2)N1CCc1cc(C(F)(F)F)cc(C(F)(F)F)c1
Cc1ccc(/C=C/S(=O)(=O)N2CCC(C(=O)O)CC2)cc1
CCOC(=O)c1c(C)nc2cc(C)ccn12
NNC(=S)Nc1ccc(S(=O)(=O)N2CCOCC2)cc1
O=[N+]([O-])c1cc(-n2cnnn2)ccc1N1CCC(Cc2ccccc2)CC1
Cc1c(C)n(Cc2ccccc2)c2ncnc(Cl)c12
O=C(c1cccc(S(=O)(=O)NCc2ccccc2)c1)N1CCN(c2ccccc2Cl)CC1
CCOC(=O)C1(Cc2cccc(F)c2)CCN(Cc2c(C)nn(CC)c2C)CC1
CCCCn1c(NS(=O)(=O)c2ccc(C)cc2)c(S(=O)(=O)c2ccccc2)c2nc3ccccc3nc21
